D1 ag: human D1 receptor agonism | P21728 | HEK293 T-REx D1 cells, calcium flux, agonist mode | activation, % at 2 µM | 360,000 tested, 1% active | AID 504660
Target sequence (P21728 whole entry, looked up): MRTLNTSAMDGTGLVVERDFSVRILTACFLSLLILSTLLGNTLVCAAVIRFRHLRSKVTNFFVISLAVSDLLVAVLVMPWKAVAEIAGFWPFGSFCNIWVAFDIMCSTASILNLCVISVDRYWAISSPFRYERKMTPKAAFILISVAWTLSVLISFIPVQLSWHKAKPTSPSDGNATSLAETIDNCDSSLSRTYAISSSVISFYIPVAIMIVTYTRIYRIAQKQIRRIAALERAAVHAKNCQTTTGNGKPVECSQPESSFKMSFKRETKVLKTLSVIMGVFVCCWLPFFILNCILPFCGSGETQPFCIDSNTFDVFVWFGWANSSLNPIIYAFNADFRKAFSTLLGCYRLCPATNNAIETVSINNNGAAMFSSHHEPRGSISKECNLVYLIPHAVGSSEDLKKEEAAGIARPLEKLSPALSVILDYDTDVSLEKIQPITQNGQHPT
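Tetracycline-induced HEK293 TREx D1 cells, force-coupled to calcium signalling, were dye-loaded with a no-wash calcium kit. Compound was pin-added after a 10 s baseline. Fluorescence was read kinetically at 1 cycle/s for 180 s, with calcium rises flagged as agonism.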
D1 potentiator: enhances dopamine response at the human D1 receptor. potentiation, % at 10 µM. P21728. HEK293 TREx D1 cells, calcium flux, dopamine EC20 potentiation. 360,000 tested, 0.036% active. AID 504651; in the data active = potentiation above about 30%
TRHR enhancer: allosterically enhances the human TRH receptor. P34981. TRHR cells, fluo-8 calcium fluorescence, EC20 TRH enhancement. enhancement, % at 2 µM. 360,000 tested, 0.66% active. AID 493056; in the data active = enhancement above about 30%
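TRHR-expressing cells loaded with fluo-8 calcium dye were read kinetically (ex 480/em 530) during compound addition, then stimulated with an EC20 of TRH (10 nM final). Enhancement of the Gq-mediated intracellular calcium response was scored.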
TRHR ag: TRH receptor (human) agonism; 360,000 tested, 0.18% active; P34981; activation, % at 2 µM; TRHR cells, calcium flux fluo-8, FDSS agonist mode
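In this calcium-flux screen, cells bearing human TRHR are dye-loaded with fluo-8, baselined for 10 cycles, then exposed to library compounds; positive kinetic calcium responses during the agonist phase mark hits, with TRH as control.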
D1 antagonist: blocks dopamine activation of the human D1 receptor | P21728 | activity change, negative = inhibition, % at 10 µM | HEK293 TREx D1 cells, calcium flux, dopamine EC80; hits give low values | 360,000 tested, 3.2% active | AID 504652; in the data active = activity change below about -30%
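Tetracycline-induced HEK293 Trex D1 cells, force-coupled to calcium, dye-loaded; compounds added and read 180 s, then EC80 dopamine added and calcium flux tracked kinetically another 180 s.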
Glioma ERSR ind: inducers of ER stress response in human glioma cells; U87-MG GRP78 promoter luciferase reporter, 16 h; Potency, µM, actives largely listed as activators; 420,000 tested, 0.02% active; active = well fitted activation curve with a large enough effect; also: series mostly up to about 76 µM; nearly all actives have a fitted effect of over 35% in size
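Stably transfected U87-MG human glioma cells carrying a GRP78-based luminescent sensor were seeded at 1000 cells/well, pin-dosed with compounds and incubated 16 h. Luciferase reagent was then added, and end-point luminescence was read after 10 min at room temperature.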
Numbers stand for hits; – = inactive; · = not tested or not shown. This is a sample that favours compounds with a hit; in the whole collection about 4% have one here. Rule as the data show it, unless noted: active = activation above about 30%; inactive = the rest.

SMILES	D1 ag	D1 potentiator	TRHR enhancer	TRHR ag	D1 antagonist	Glioma ERSR ind
N#CN=c1snc(-c2ccccc2)n1-c1ccc(Br)cc1	·	·	·	·	·	–
COc1ccccc1S(=O)(=O)Cc1ccc(C(=O)NCc2ccccc2)o1	–	–	–	–	–	–
COc1ccccc1N1CCN(CC(=O)c2ccc3ccn(C(C)=O)c3c2)CC1	–	·	–	–	-76.0	–
O=C(O[C@H]1CN2CCC1CC2)N1CCc2ccccc2[C@@H]1c1ccccc1	·	·	·	·	·	–
N#Cc1cc(N)c(Nc2ccccc2)cc1C#N	–	–	–	–	-41.1	–
COc1ccc(C)cc1N1CC(C(=O)OCc2nc(N)nc(Nc3ccccc3C)n2)CC1=O (stereo unspecified)	–	–	–	–	–	–
O=C(C1CCN(S(=O)(=O)c2ccccc2)CC1)N1CCOCC1	–	–	–	–	·	–
CCCCNc1c(N2CCN(C(=O)OCC)CC2)c(=O)c1=O	–	–	–	–	–	–
CC(=O)OC1COC(OC2C(O)C(C)OC(OC3C(OC4CCC5(C)C(CCC6(C)C5CC=C5C7CC(C)(C)CCC7(C(=O)O)CCC56C)C4(C)CO)OCC(O)C3O)C2O)C(O)C1OC(C)=O (stereo unspecified)	323.1	–	–	–	–	·
O=C(Nc1cccc(-c2ccc(N3CCCCC3)nn2)c1)c1ccc(Br)o1	–	–	–	–	–	–
Cc1ccc(NC(=O)Nc2nnc(N(C)Cc3ccccc3)s2)c(C)c1	–	–	–	–	-41	–
CC(C)C(NS(C)(=O)=O)c1nnc2n1CCN(Cc1ccc(C#CC(C)(C)O)cc1)CC2 (stereo unspecified)	·	·	·	·	·	–
Cc1noc(/C=C/c2ccco2)c1S(=O)(=O)N1CCC(C(=O)Nc2ccc(F)c(Cl)c2)CC1	–	–	–	–	-48	–
CCCCOC(=O)CSc1nnc(-c2cc(OC)c(OC)c(OC)c2)o1	–	–	–	–	–	12.6µM
CC1=C(C(=O)N(C(C)C)C(C)C)CC(CC(=O)NCCN2CCOCC2)C(=O)N1Cc1ccc(C(C)(C)C)cc1 (stereo unspecified)	·	·	·	·	·	–
Cn1c2c(c3cnc4cc(Cl)ccc4c31)CNCC2	·	·	·	·	·	–
CCC1(c2ccccc2)NC(=O)N(CC(=O)Nc2cc(Cl)ccc2N2CCN(C)CC2)C1=O (stereo unspecified)	–	–	–	–	-38.3	–
CCN1C(=O)/C(=C/C=C2\N(CC)c3cc(S(=O)(=O)N(C)C)ccc3N2c2ccccc2)SC1=S	83	–	–	–	–	–
CCOC(=O)c1sc(NC(=O)Nc2ccccc2Cl)cc1C	–	–	–	–	-38.7	–
Cc1cc(C(=O)NNC(=S)NCc2ccccc2)cs1	–	–	–	–	–	–
Cc1ccc(-c2nc(N)sc2C)cc1	–	–	–	–	–	–
CCN(CC(=O)NCc1ccc(F)cc1)C(=O)/C=C/c1cccs1	–	–	38	–	–	–
C/C(CCN1CCCCc2nc(C)c(C)cc21)=N\O[C@@H](C)c1cc(-c2c(C)cc(C)cc2C)no1	·	·	·	·	·	–
COc1cc(/C=N/NC(=O)C23CC4CC(CC(C4)C2)C3)cc(Br)c1O	–	–	–	–	–	–
COc1cc(O)c(C(CC(=O)N2CCCCC2)c2cc(OC)c(OC)c(OC)c2)c(OC)c1 (stereo unspecified)	–	–	–	–	–	–
SMILES	D1 ag	D1 potentiator	TRHR enhancer	TRHR ag	D1 antagonist	Glioma ERSR ind
CCNC1=C(Cl)C(=O)c2ccccc2C1=O	–	–	–	–	-35.9	–
CCc1ccccc1NC(=O)c1nnn(Cc2ccc(Cl)cc2)c1N	56	–	–	–	–	–
Cn1nc(-c2ccc3c(c2)OCCO3)c2ccccc2c1=O	–	–	–	–	-34	–
COc1ccc(-n2c(SCC(=O)Nc3ccc(C)cc3)nc(O)c(Cc3ccccc3)c2=O)cc1	–	–	–	–	-51	–
C[C@H](NC(=O)[C@H]1N2C(=O)c3ccccc3C2SC1(C)C)C(=O)N1CCC[C@H]1CO (stereo partly specified)	40	–	–	–	–	–
COc1ccccc1N1CCN(CCCNC(=O)Nc2ccccc2C)CC1	–	–	–	–	-41.6	–
CCOc1ccc(C(C)=O)cc1COC(=O)c1ccc2c(c1)NC(=O)CS2	–	–	–	–	–	–
COc1ccc(C(=O)CC(=O)c2ccc(C(C)(C)C)cc2)cc1	·	·	·	·	·	–
O=C(CNC(=O)c1cccc2ccccc12)OC(C(=O)Nc1cc(C(F)(F)F)ccc1Cl)c1ccccc1 (stereo unspecified)	–	–	–	–	–	·
COc1ccc2nc3sc(C(=O)N4CCN(c5ccccc5)CC4)cc3cc2c1	–	–	–	–	-59	–
COc1cc(C)c(S(=O)(=O)n2ccc(C)n2)cc1C	–	–	–	–	-31.9	–
CCN(c1ccccc1)c1nnc(NC(=O)Nc2ccc(Br)c(C)c2)s1	–	–	–	–	–	–
COc1cc2c(cc1O)C(Cc1ccc(O)cc1)[N+](C)([O-])CC2 (stereo unspecified)	–	–	–	–	-38	–
CC(C)Oc1cccc(C(=O)C2CCCN(Cc3cccn3-c3ccccn3)C2)c1 (stereo unspecified)	–	–	–	–	–	–
CCOc1ccccc1NC(=O)CCc1c(C)nn(-c2ccc(N3CCOCC3)nn2)c1C	–	–	–	–	-67.9	–
CN(C)c1cc(F)c(C=O)cc1F	·	·	·	·	·	–
Cc1cccc(NC(=O)CCC(=O)N/N=C/c2ccco2)c1C	–	–	34	–	–	–
CCOC(=O)C1=C(CN2CC(C)CC(C)C2)NC(=O)NC1c1ccc2c(c1)OCO2 (stereo unspecified)	30.8	–	–	–	–	–
O=c1[nH]c2ccc(S(=O)(=O)N3CCN(S(=O)(=O)c4c(F)cccc4F)CC3)cc2[nH]c1=O	–	–	–	–	–	·
O=C(OC1CCOC1=O)c1cccc(S(=O)(=O)Nc2cccc(Cl)c2)c1 (stereo unspecified)	–	–	–	–	-32	–
CC(=O)Nc1cc(-c2cccc(F)c2)cn2c(-c3ccc(F)cc3)cnc12	·	·	·	·	·	–
O=C(CCC(=O)Nc1ccccc1)N/N=C/c1ccco1	–	–	38	–	–	–
CCCC1=NN(C(=O)Cc2ccc([N+](=O)[O-])cc2)C(O)(C(F)(F)F)C1 (stereo unspecified)	–	–	–	–	–	–
Cn1cnnc1SCC(=O)Nc1ccc(C#N)cc1	–	–	–	–	-37	–
CCOc1cc2sc(N3CCC(C(=O)Nc4ccc(C(C)C)cc4)CC3)nc2cc1Br	–	–	–	–	–	–
O=C(/C=C/c1ccc([N+](=O)[O-])cc1)NCCSc1ccccc1	–	–	–	–	-30	–
Cc1ccc(OCC(=O)N2CCCC(CCC(=O)N(C)CCc3ccccn3)C2)cc1 (stereo unspecified)	–	–	–	–	–	–
COc1ccccc1Nc1nc(NCc2ccco2)c2ccccc2n1	–	–	–	–	-92.8	–
C(=C\c1ccnc2ccccc12)/c1ccc2ccccc2n1	·	·	·	·	·	–
COc1ccccc1CNC(=O)CCCn1c(=O)c2ccccc2n(Cc2ccc(F)cc2)c1=O	–	–	–	–	–	–
